# Experimental data from paper PMC5540273 (PLoS ONE, 2017).
# System: AKT3
# Conditions: concentration: 1 μM, replicates: in singlicate; n = 1
# 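Also: KINOMEscan kinase panel screen.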
row,SMILES,%Inh [%]
1,COc1ccc(NC(=O)c2ccoc2)cc1-c1ccc(C(=O)NCC2CC2)cc1 [GW810437],0
2,CC(=O)Nc1cn2nc(Oc3cccc(NC(=O)c4cccc(C(F)(F)F)c4)c3)ccc2n1,16
3,Cc1ccc(C)c(NC(=O)Nc2ccc(C)c(-c3ccc(C(=O)Nc4ccncc4)cc3)c2)c1 [GSK1398473],0
4,CN(C)c1ncnc2nc[nH]c12 [SKF-31736],0
5,Cc1ccc(O)cc1Nc1ccnc2cc(-c3ccc(CN4CCCCC4)o3)ccc12 [GW557777],0
6,Cl.Cl.NCC(NC(=O)c1cc(-c2cccnc2)c(-c2ccnc3[nH]ccc23)s1)c1ccccc1 (centres unmarked) [GSK1323434],86
7,CC(C)NCC(Cc1ccccc1)NC(=O)c1cc(Br)c(-c2ccnc3[nH]ccc23)s1.Cl.Cl (centres unmarked) [GSK1383281],86
8,COc1cccc(NC(=O)NCCNc2ccnc(Nc3ccc(F)cc3)n2)c1 [GSK1379879],0
9,Cc1cc(-c2ccnc(Nc3cccc(C#N)c3)n2)cc(C)c1O [GSK1440913],0
10,Cc1ccc(O)cc1Nc1ccnc2ccc(C(C)(C)C)cc12 [GW856805],18
11,O=C(Nc1n[nH]c2nc(-c3ccccc3)ccc12)C1CC1 [SB-708999],0
12,Cl.Cl.NC(CNC(=O)c1cc(Br)c(-c2ccnc3[nH]ccc23)s1)c1ccccc1 (centres unmarked) [GSK1322949],88
13,Cn1cc(-c2cnc(N)c3c(-c4ccc5c(c4)CCN5C(=O)Cc4ccccc4)csc23)cn1 [GSK2593074],8
14,O=C1NC(=O)C(c2ccccc2Cl)=C1Nc1cccc(Cl)c1 [SB-342409],0
15,COc1ccc(C2=C(Nc3cccc(O)c3)C(=O)NC2=O)cc1 [SB-390766],0
16,CN(C)CCNS(=O)(=O)c1ccc(-c2ccnc3[nH]ccc23)cc1 [GSK977620],75
17,CC(C)c1nc(-c2cccc(NS(=O)(=O)c3c(F)cccc3F)c2)c(-c2ccnc(Nc3ccc(N4CCOCC4)nc3)n2)s1.Cl [GSK1723980],0
18,CCn1cnc2c(NCc3ccccc3)ncnc21 [SKF-96418],0
19,COC(=O)Nc1nc2cc(Oc3ccc(NC(=O)Nc4cccc(SC)c4)cc3)ccc2[nH]1.Cl [GW697999],0

row,SMILES,%Inh [%]
1,O=C(Nc1n[nH]c2nc(-c3cccc(O)c3)ccc12)C1CC1 [SB-711805],4
2,CN(c1ccc(F)c(NC(=O)c2cccc(OC(C)(C)C#N)c2Cl)c1)c1ccc2nc(NC(=O)C3CC3)sc2n1,0
3,Cc1nn2c(=O)cc(N3CCO[C@H](C)C3)nc2n1Cc1cccc(Cl)c1Cl [GSK2373693],4
4,Cl.O=C(Nc1ccc(Oc2ccc3[nH]c(NC(=O)c4ccco4)nc3c2)cc1)Nc1cc(C(F)(F)F)ccc1F [GW683134],0
5,N#CC1(c2cccc(C(=O)Nc3cccc(Oc4ccc5nc(NC(=O)C6CC6)sc5n4)c3)c2)CC1,0
6,COC(=O)Nc1nc2ccc(Oc3ccc(CC(=O)Nc4cc(C(F)(F)F)ccc4F)cc3)cc2[nH]1 [GW680903],0
7,O=C(Nc1n[nH]c2nc(-c3ccccc3O)ccc12)C1CC1 [SB-711880],0
8,CNc1nccc(-c2ccc3c(N)n[nH]c3c2)n1 [GSK2206003],0
9,O=C(Nc1n[nH]c2cc(-c3cccs3)ccc12)C1CC1 [SB-731284],0
10,CC(C)(C)c1ccc(C(=O)Nc2cn3cc(-n4ccnc4)ccc3n2)cc1,0
11,Cc1ccc(Nc2ccnc(Nc3ccc(C)c(F)c3)n2)cc1O.Cl [GW582868],0
12,Fc1cc(Cl)ccc1Nc1ccnc2cc(-c3ccc(CN4CCOCC4)o3)ccc12 [GW560109],19
13,Nc1cccc(-c2ccc3c(N)n[nH]c3c2)c1 [GSK2193613],23
14,Nc1ncnc2scc(-c3ccc(NC(=O)Cc4cc(F)ccc4F)cc3)c12.O=C(O)C(F)(F)F [SB-731254-M],9
15,COc1cccc(-c2nc(-c3ccccc3)[nH]c2-c2ccncc2)c1 [SB-610250],0
16,Cc1cccc(Nc2nc(NCCN)ncc2C(N)=O)c1 [GSK1292139],0
17,CN1CCN(Cc2ccc(NC(=O)Nc3ccc(N(C)c4ccnc(Nc5ccc(CS(C)(=O)=O)cc5)n4)cc3)cc2)CC1.Cl [GW827654],0
18,CN(c1ccc(NC(=O)Nc2cccc(Cl)c2)cc1)c1ccnc(N)n1.Cl [GW830707],12

# System: ALK
# Conditions: concentration: 1 μM, replicates: in singlicate; n = 1
row,SMILES,%Inh [%]
1,COc1ccc(NC(=O)c2ccoc2)cc1-c1ccc(C(=O)NCC2CC2)cc1 [GW810437],0
2,CC(=O)Nc1cn2nc(Oc3cccc(NC(=O)c4cccc(C(F)(F)F)c4)c3)ccc2n1,9
3,Cc1ccc(C)c(NC(=O)Nc2ccc(C)c(-c3ccc(C(=O)Nc4ccncc4)cc3)c2)c1 [GSK1398473],38
4,CN(C)c1ncnc2nc[nH]c12 [SKF-31736],0
5,Cc1ccc(O)cc1Nc1ccnc2cc(-c3ccc(CN4CCCCC4)o3)ccc12 [GW557777],0
6,Cl.Cl.NCC(NC(=O)c1cc(-c2cccnc2)c(-c2ccnc3[nH]ccc23)s1)c1ccccc1 (centres unmarked) [GSK1323434],23
7,CC(C)NCC(Cc1ccccc1)NC(=O)c1cc(Br)c(-c2ccnc3[nH]ccc23)s1.Cl.Cl (centres unmarked) [GSK1383281],32
8,COc1cccc(NC(=O)NCCNc2ccnc(Nc3ccc(F)cc3)n2)c1 [GSK1379879],36
9,Cc1cc(-c2ccnc(Nc3cccc(C#N)c3)n2)cc(C)c1O [GSK1440913],7
10,Cc1ccc(O)cc1Nc1ccnc2ccc(C(C)(C)C)cc12 [GW856805],44
11,O=C(Nc1n[nH]c2nc(-c3ccccc3)ccc12)C1CC1 [SB-708999],3
12,Cl.Cl.NC(CNC(=O)c1cc(Br)c(-c2ccnc3[nH]ccc23)s1)c1ccccc1 (centres unmarked) [GSK1322949],59
13,Cn1cc(-c2cnc(N)c3c(-c4ccc5c(c4)CCN5C(=O)Cc4ccccc4)csc23)cn1 [GSK2593074],0
14,O=C1NC(=O)C(c2ccccc2Cl)=C1Nc1cccc(Cl)c1 [SB-342409],41
15,COc1ccc(C2=C(Nc3cccc(O)c3)C(=O)NC2=O)cc1 [SB-390766],73
16,CN(C)CCNS(=O)(=O)c1ccc(-c2ccnc3[nH]ccc23)cc1 [GSK977620],50
17,CC(C)c1nc(-c2cccc(NS(=O)(=O)c3c(F)cccc3F)c2)c(-c2ccnc(Nc3ccc(N4CCOCC4)nc3)n2)s1.Cl [GSK1723980],19
18,CCn1cnc2c(NCc3ccccc3)ncnc21 [SKF-96418],0
19,COC(=O)Nc1nc2cc(Oc3ccc(NC(=O)Nc4cccc(SC)c4)cc3)ccc2[nH]1.Cl [GW697999],25

row,SMILES,%Inh [%]
1,O=C(Nc1n[nH]c2nc(-c3cccc(O)c3)ccc12)C1CC1 [SB-711805],0
2,CN(c1ccc(F)c(NC(=O)c2cccc(OC(C)(C)C#N)c2Cl)c1)c1ccc2nc(NC(=O)C3CC3)sc2n1,46
3,Cc1nn2c(=O)cc(N3CCO[C@H](C)C3)nc2n1Cc1cccc(Cl)c1Cl [GSK2373693],22
4,Cl.O=C(Nc1ccc(Oc2ccc3[nH]c(NC(=O)c4ccco4)nc3c2)cc1)Nc1cc(C(F)(F)F)ccc1F [GW683134],27
5,N#CC1(c2cccc(C(=O)Nc3cccc(Oc4ccc5nc(NC(=O)C6CC6)sc5n4)c3)c2)CC1,15
6,COC(=O)Nc1nc2ccc(Oc3ccc(CC(=O)Nc4cc(C(F)(F)F)ccc4F)cc3)cc2[nH]1 [GW680903],36
7,O=C(Nc1n[nH]c2nc(-c3ccccc3O)ccc12)C1CC1 [SB-711880],0
8,CNc1nccc(-c2ccc3c(N)n[nH]c3c2)n1 [GSK2206003],33
9,O=C(Nc1n[nH]c2cc(-c3cccs3)ccc12)C1CC1 [SB-731284],28
10,CC(C)(C)c1ccc(C(=O)Nc2cn3cc(-n4ccnc4)ccc3n2)cc1,0
11,Cc1ccc(Nc2ccnc(Nc3ccc(C)c(F)c3)n2)cc1O.Cl [GW582868],38
12,Fc1cc(Cl)ccc1Nc1ccnc2cc(-c3ccc(CN4CCOCC4)o3)ccc12 [GW560109],62
13,Nc1cccc(-c2ccc3c(N)n[nH]c3c2)c1 [GSK2193613],0
14,Nc1ncnc2scc(-c3ccc(NC(=O)Cc4cc(F)ccc4F)cc3)c12.O=C(O)C(F)(F)F [SB-731254-M],18
15,COc1cccc(-c2nc(-c3ccccc3)[nH]c2-c2ccncc2)c1 [SB-610250],18
16,Cc1cccc(Nc2nc(NCCN)ncc2C(N)=O)c1 [GSK1292139],46
17,CN1CCN(Cc2ccc(NC(=O)Nc3ccc(N(C)c4ccnc(Nc5ccc(CS(C)(=O)=O)cc5)n4)cc3)cc2)CC1.Cl [GW827654],47
18,CN(c1ccc(NC(=O)Nc2cccc(Cl)c2)cc1)c1ccnc(N)n1.Cl [GW830707],0
